Experimental data taken from the supplement of paper PMC6555819.

Key:
Assay in all cases: PBM binding z-score (relative to random genomic background probes); higher = stronger binding; sequences stand for … in GC…GCGATTGACAGCGTAGAATGAAGG
[1] = tested on: RARb homodimer (NR concentration 270 nM)
Summary of the method: (§1)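 Antibodies against each partner of ligand-free nuclear receptor dimers (one per run) detected binding on custom Agilent 4×180K protein-binding microarrays after 1 h incubation. The double-stranded probes had 34-nt variable regions carrying direct-repeat seeds, single-nucleotide variants, half-site ablations and random human genomic background sequences. Binding z-scores, from regression-normalized fluorescence, use the random background probes as reference.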

[2] = tested on: RARg:RXRa (NR concentration 270 nM, RXRa partner concentration 90 nM)
Summary of the method: as §1

[3] = tested on: RARg homodimer (NR concentration 270 nM)
Summary of the method: as §1

[4] = tested on: RXRa DBDmut IVT, anti-RXR (DBD mutation: RXRa K156A/R161A, NR concentration 90 nM)
Summary of the method: as §1

[5] = tested on: RXRa homodimer (NR concentration 180 nM)
Summary of the method: as §1

[6] = tested on: THRa:RXRa (NR concentration 90 nM, RXRa partner concentration 90 nM)
Summary of the method: as §1

[7] = tested on: THRa homodimer (NR concentration 90 nM)
Summary of the method: as §1

[8] = tested on: VDR homodimer (NR concentration 270 nM)
Summary of the method: as §1

Q: For CCGACTGGGACAGAAAGGTTACCATACCATCCGG, which PBM binding z-score [1] is on record?
A: The PBM binding z-score was 2.12.

Q: What about the PBM binding z-score [2] of the same sequence?
A: The PBM binding z-score was 1.37.

Q: What about the PBM binding z-score [3] of the same sequence?
A: Its PBM binding z-score is 0.963.

Q: And the PBM binding z-score [4]?
A: The PBM binding z-score was -0.641.

Q: And the PBM binding z-score [5]?
A: Its PBM binding z-score is 1.61.

Q: And the PBM binding z-score [6]?
A: The PBM binding z-score was 1.19.

Q: What about the PBM binding z-score [7] of the same sequence?
A: The PBM binding z-score was -0.195.

Q: What about the PBM binding z-score [8] of the same sequence?
A: Its PBM binding z-score is -0.17.

Q: How did the PBM binding z-score [1] turn out when CCGACTGGTGCAGAAAGGTTACCATACCATCCGG was run?
A: The PBM binding z-score was 1.73.

Q: What about the PBM binding z-score [2] of the same sequence?
A: Its PBM binding z-score is 1.16.

Q: And the PBM binding z-score [3]?
A: Its PBM binding z-score is 0.812.

Q: And the PBM binding z-score [4]?
A: Its PBM binding z-score is -0.6.

Q: And the PBM binding z-score [5]?
A: Its PBM binding z-score is 1.61.

Q: What about the PBM binding z-score [6] of the same sequence?
A: Its PBM binding z-score is 0.935.

Q: And the PBM binding z-score [7]?
A: The PBM binding z-score was -0.35.

Q: What about the PBM binding z-score [8] of the same sequence?
A: The PBM binding z-score was -0.229.

Q: With CTAACTAGGTCATTGACAGGACAGTGAATAGTAA as the sequence, how does the PBM binding z-score [1] read?
A: Its PBM binding z-score is 2.61.

Q: What about the PBM binding z-score [2] of the same sequence?
A: The PBM binding z-score was 4.49.

Q: What about the PBM binding z-score [3] of the same sequence?
A: Its PBM binding z-score is 4.43.

Q: What about the PBM binding z-score [4] of the same sequence?
A: The PBM binding z-score was 2.41.

Q: What about the PBM binding z-score [5] of the same sequence?
A: The PBM binding z-score was 2.33.

Q: And the PBM binding z-score [6]?
A: Its PBM binding z-score is 2.85.

Q: And the PBM binding z-score [7]?
A: The PBM binding z-score was 0.816.

Q: What about the PBM binding z-score [8] of the same sequence?
A: The PBM binding z-score was 1.14.

Q: How did the PBM binding z-score [1] turn out when CCGACTGGGGCATAAGGTTACCATGAGCCAGCCC was run?
A: Its PBM binding z-score is 1.89.

Q: And the PBM binding z-score [2]?
A: The PBM binding z-score was 1.81.

Q: And the PBM binding z-score [3]?
A: Its PBM binding z-score is 0.826.

Q: And the PBM binding z-score [4]?
A: Its PBM binding z-score is -0.562.

Q: What about the PBM binding z-score [5] of the same sequence?
A: Its PBM binding z-score is 1.32.

Q: What about the PBM binding z-score [6] of the same sequence?
A: Its PBM binding z-score is 2.05.

Q: And the PBM binding z-score [7]?
A: Its PBM binding z-score is 1.17.

Q: What about the PBM binding z-score [8] of the same sequence?
A: The PBM binding z-score was -0.247.

Q: Which PBM binding z-score [1] does the source give for TCTGCTAGGTCAGTTGGTCACCTAACGAGCTGCC here?
A: Its PBM binding z-score is 2.87.

Q: And the PBM binding z-score [2]?
A: Its PBM binding z-score is 2.97.

Q: What about the PBM binding z-score [3] of the same sequence?
A: Its PBM binding z-score is 3.79.

Q: And the PBM binding z-score [4]?
A: Its PBM binding z-score is 0.479.

Q: And the PBM binding z-score [5]?
A: Its PBM binding z-score is 1.15.

Q: What about the PBM binding z-score [6] of the same sequence?
A: Its PBM binding z-score is 1.88.

Q: And the PBM binding z-score [7]?
A: Its PBM binding z-score is 0.86.

Q: And the PBM binding z-score [8]?
A: The PBM binding z-score was -0.466.

Q: What does the source list for CAAACTAGGTCATAGAGGTCAAAGTCCGTGCGTA?
A: PBM binding z-score [1]: 5.51; PBM binding z-score [2]: 6.95; PBM binding z-score [3]: 7.46; PBM binding z-score [4]: 3.57; PBM binding z-score [5]: 7.64; PBM binding z-score [6]: 4.64; PBM binding z-score [7]: 2.63; PBM binding z-score [8]: 7.04

Q: Which results are given for ATCTCTAGGTAATGATAGTTCAGTGAATGCAAAT?
A: PBM binding z-score [1]: 0.921; PBM binding z-score [2]: 0.493; PBM binding z-score [3]: 0.864; PBM binding z-score [4]: 0.246; PBM binding z-score [5]: 0.462; PBM binding z-score [6]: 0.79; PBM binding z-score [7]: 0.35; PBM binding z-score [8]: 0.644

Q: What does the source list for CTACGAAGGTGAACAAGGTCGTTGATTACTATTC?
A: PBM binding z-score [1]: 2.4; PBM binding z-score [2]: 2.2; PBM binding z-score [3]: 1.98; PBM binding z-score [4]: 1.51; PBM binding z-score [5]: 2.21; PBM binding z-score [6]: 2.91; PBM binding z-score [7]: 1.08; PBM binding z-score [8]: 2.46

Q: CCTACTGGGCCATTCAGACGTCATTGATCATATG was tested. Which PBM binding z-score [1] did it give?
A: Its PBM binding z-score is -0.514.

Q: What about the PBM binding z-score [2] of the same sequence?
A: Its PBM binding z-score is -0.25.

Q: And the PBM binding z-score [3]?
A: The PBM binding z-score was 0.169.

Q: And the PBM binding z-score [4]?
A: The PBM binding z-score was -0.119.

Q: What about the PBM binding z-score [5] of the same sequence?
A: Its PBM binding z-score is -0.341.

Q: What about the PBM binding z-score [6] of the same sequence?
A: The PBM binding z-score was -0.533.

Q: And the PBM binding z-score [7]?
A: Its PBM binding z-score is -0.741.

Q: What about the PBM binding z-score [8] of the same sequence?
A: The PBM binding z-score was -0.378.

Q: ATATGTAGGTTATCGGTTCATTCAGTTTGCGCAT was tested. Which PBM binding z-score [1] did it give?
A: Its PBM binding z-score is 1.17.

Q: What about the PBM binding z-score [2] of the same sequence?
A: Its PBM binding z-score is 1.39.

Q: What about the PBM binding z-score [3] of the same sequence?
A: Its PBM binding z-score is 0.882.

Q: What about the PBM binding z-score [4] of the same sequence?
A: Its PBM binding z-score is 2.4.

Q: And the PBM binding z-score [5]?
A: The PBM binding z-score was 1.66.

Q: What about the PBM binding z-score [6] of the same sequence?
A: Its PBM binding z-score is 1.27.

Q: And the PBM binding z-score [7]?
A: The PBM binding z-score was 1.08.

Q: What about the PBM binding z-score [8] of the same sequence?
A: Its PBM binding z-score is 5.79.

Q: How did the PBM binding z-score [1] turn out when TCATATAGGTAAACAGTTGAAAGTCCGTAAGTTA was run?
A: The PBM binding z-score was 0.802.

Q: What about the PBM binding z-score [2] of the same sequence?
A: Its PBM binding z-score is 0.44.

Q: What about the PBM binding z-score [3] of the same sequence?
A: Its PBM binding z-score is 0.23.

Q: And the PBM binding z-score [4]?
A: The PBM binding z-score was 1.9.

Q: What about the PBM binding z-score [5] of the same sequence?
A: The PBM binding z-score was 0.856.

Q: What about the PBM binding z-score [6] of the same sequence?
A: The PBM binding z-score was 0.535.

Q: What about the PBM binding z-score [7] of the same sequence?
A: The PBM binding z-score was 0.428.

Q: What about the PBM binding z-score [8] of the same sequence?
A: Its PBM binding z-score is 0.845.

Q: Which PBM binding z-score [1] does the source give for CCTTATGGGTCACTCCAGGTTATAGCATCGGAGT here?
A: The PBM binding z-score was 2.87.

Q: And the PBM binding z-score [2]?
A: The PBM binding z-score was 3.68.

Q: What about the PBM binding z-score [3] of the same sequence?
A: The PBM binding z-score was 3.9.

Q: And the PBM binding z-score [4]?
A: Its PBM binding z-score is 0.586.

Q: What about the PBM binding z-score [5] of the same sequence?
A: Its PBM binding z-score is 3.31.

Q: What about the PBM binding z-score [6] of the same sequence?
A: The PBM binding z-score was 4.85.

Q: And the PBM binding z-score [7]?
A: The PBM binding z-score was 0.288.

Q: And the PBM binding z-score [8]?
A: Its PBM binding z-score is 0.918.

Q: How did the PBM binding z-score [1] turn out when ATCTCTAGGTAACACGTTCAGTGAAAGAGAGGAC was run?
A: Its PBM binding z-score is 0.49.

Q: And the PBM binding z-score [2]?
A: Its PBM binding z-score is 0.475.

Q: What about the PBM binding z-score [3] of the same sequence?
A: The PBM binding z-score was 0.586.

Q: And the PBM binding z-score [4]?
A: Its PBM binding z-score is -0.0545.

Q: And the PBM binding z-score [5]?
A: The PBM binding z-score was 0.391.

Q: And the PBM binding z-score [6]?
A: Its PBM binding z-score is 0.954.

Q: And the PBM binding z-score [7]?
A: Its PBM binding z-score is 0.748.

Q: What about the PBM binding z-score [8] of the same sequence?
A: Its PBM binding z-score is 0.453.

Q: How did the PBM binding z-score [1] turn out when CCTTACGGGTCACTCCAGGTGATAGCATCGGAGT was run?
A: Its PBM binding z-score is 2.96.

Q: And the PBM binding z-score [2]?
A: Its PBM binding z-score is 4.43.

Q: What about the PBM binding z-score [3] of the same sequence?
A: Its PBM binding z-score is 4.29.

Q: What about the PBM binding z-score [4] of the same sequence?
A: The PBM binding z-score was 1.6.

Q: What about the PBM binding z-score [5] of the same sequence?
A: Its PBM binding z-score is 4.45.

Q: What about the PBM binding z-score [6] of the same sequence?
A: The PBM binding z-score was 4.81.

Q: What about the PBM binding z-score [7] of the same sequence?
A: Its PBM binding z-score is 0.559.

Q: And the PBM binding z-score [8]?
A: Its PBM binding z-score is 1.16.

Q: With CAAACTGGGTCAAGAGGTCAAAGTCCGCTTCCCG as the sequence, how does the PBM binding z-score [1] read?
A: Its PBM binding z-score is 5.73.

Q: And the PBM binding z-score [2]?
A: Its PBM binding z-score is 7.97.

Q: What about the PBM binding z-score [3] of the same sequence?
A: Its PBM binding z-score is 7.04.

Q: And the PBM binding z-score [4]?
A: The PBM binding z-score was 2.51.

Q: What about the PBM binding z-score [5] of the same sequence?
A: The PBM binding z-score was 8.44.

Q: What about the PBM binding z-score [6] of the same sequence?
A: The PBM binding z-score was 4.14.

Q: What about the PBM binding z-score [7] of the same sequence?
A: The PBM binding z-score was 2.13.

Q: What about the PBM binding z-score [8] of the same sequence?
A: Its PBM binding z-score is 4.76.
